Consider eight compounds from PubChem BioAssay (Tox21).

Where “and” joins values, the source holds several entries; their conditions need not be identical. Equal entries are not always repeated. Records with an inconclusive call do not appear. Calls of active or inactive are those of the source. Unless noted, calls follow the shape of the dose curve; as a rule, active = well fitted curve in the direction sought with a large enough effect in the repeat runs; inconclusive = weak or mixed curves; inactive = no such curve, though single readings can be large; an effect the other way counts as inactive or inconclusive.

The nature of test [1]: qHTS assay to identify aromatase inhibitors - cell viability counter screen (AID 743084).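 Also: cells stimulated with testosterone during compound exposure; nearly all actives have a fitted effect of over 55% in size.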 Also: potency is read from the fitted curve at half-maximal effect. On the technique in general: In qHTS, concentration-response curves come from the screen itself.
Test [2] addresses Aryl hydrocarbon receptor (Homo sapiens) (UniProt P35869). Kind of test: qHTS assay to identify small molecule that activate the aryl hydrocarbon receptor (AhR) signaling pathway (AID 743085). Also: nearly all actives have a fitted effect of over 15% in size. Also: potency is read from the fitted curve at half-maximal effect.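 As to activation: HG2L7.5c1 human HepG2 liver cells with stably integrated DRE-driven firefly reporter; series mostly up to about 70 µM.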 Put shortly: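 Luminescence (ONE-Glo) from a dioxin-responsive-element luciferase reporter in HG2L7.5c1 HepG2 cells after 24 hr compound exposure at 37C; viability measured by CellTiter-Fluor fluorescence beforehand.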

Test [3] is described as follows: qHTS assay to identify small molecule that activate the aryl hydrocarbon receptor (AhR) signaling pathway - cell viability counter screen (AID 743086). Also: nearly all actives have a fitted effect of over 45% in size. Also: potency is read from the fitted curve at half-maximal effect. Put shortly:
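Cytotoxicity counter screen: CellTiter-Fluor signal (30 min, 37 C) in 4000 HepG2 cells/well carrying the DRE-luciferase reporter, following 24 h compound exposure at 37 C.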

Test [4] concerns the target Peroxisome proliferator-activated receptor gamma (Homo sapiens) (UniProt P37231). Kind of test: qHTS assay to identify small molecule agonists of the peroxisome proliferator-activated receptor gamma (PPARg) signaling pathway (AID 743094; active = well fitted activation curve with a large enough effect in the signal ratio in the repeat runs, not every such curve was filed as active; the % refers to the signal ratio). Put shortly:
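GeneBLAzer PPARg UAS-bla HEK293H cells carrying a stably integrated beta-lactamase reporter were pre-incubated 5 h at 37C, then exposed to compounds in DMSO for 17 h at 37C; LiveBLAzer B/G FRET substrate was added for 1 h at room temperature and fluorescence read.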

Test [5] shares this target. In words: qHTS assay to identify small molecule antagonists of the peroxisome proliferator-activated receptor gamma (PPARg) signaling pathway (AID 743191; calls by dose curve; also: series mostly up to about 63 µM; nearly all actives have a fitted effect of over 30% in size). Put shortly: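 Beta-lactamase reporter under UAS control in HEK293H PPARg-bla cells; compound treatment 17 h at 37C. Read-out: fluorescence intensity after 1 h room-temperature incubation with LiveBLAzer B/G FRET substrate.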

Test [6] is described as follows: qHTS assay to identify small molecule antagonists of the peroxisome proliferator-activated receptor gamma (PPARg) signaling pathway - cell viability counter screen (AID 743194). Also: nearly all actives have a fitted effect of over 55% in size. The conditions noted are these: Potency: co-treated with 50 nM rosiglitazone unless noted. Put shortly: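 Viability was measured as CellTiter-Glo luminescence in GeneBLAzer PPARg UAS-bla HEK293H cells. These cells had been exposed 17 h at 37 C to compounds together with rosiglitazone at 50 nM final, with the beta-lactamase readout taken in the same wells.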

Test [7] can be described thus: qHTS assay for small molecule agonists of the antioxidant response element (ARE) signaling pathway (AID 743202; active = well fitted activation curve with a large enough effect in the signal ratio in the repeat runs, not every such curve was filed as active; the % refers to the signal ratio; also: potency is read from the fitted curve at half-maximal effect). Put shortly: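 An ARE-responsive beta-lactamase gene stably integrated in HepG2 cells serves as reporter. After 5 h plating and 16 h compound incubation at 37 C, fluorescence of the B/G FRET substrate was measured.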
Test [8] can be described thus: qHTS assay for small molecule agonists of the antioxidant response element (ARE) signaling pathway - cell viability counter screen (AID 743203; calls by dose curve; also: nearly all actives have a fitted effect of over 55% in size). Put shortly:
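CellSensor ARE-bla HepG2 cells, 2,000 per well, rested 5 hrs at 37C/5% CO2, then exposed to compound in DMSO for 16 hrs; viability read as CellTiter-Glo luminescence after 30 min at room temperature, in the reporter wells.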

Test [9] is described as follows: qHTS assay for small molecule activators of the heat shock response signaling pathway - cell viability counter screen (AID 743209). Also: nearly all actives have a fitted effect of over 50% in size. Put shortly:
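CellSensor HSE-bla HeLa cells, plated overnight at 37 C/5% CO2, were exposed to compounds in DMSO for 5 h at 37 C. Viability was then read in the same wells by CellTiter-Glo luminescence after 30 min at room temperature.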

Test [10] is described as follows: qHTS assay for small molecule activators of the heat shock response signaling pathway (AID 743210; active = well fitted activation curve with a large enough effect in the signal ratio in the repeat runs, with a control signal flat, not every such curve was filed as active; the % refers to the signal ratio;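 also: HeLa cells with beta-lactamase reporter driven by heat shock elements; series mostly up to about 63 µM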). Put shortly: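 In HSE-bla HeLa cells, 5 h compound incubation (37 C) precedes addition of LiveBLAzer B/G substrate; after 2.5 h at room temperature, fluorescence intensity indicates reporter induction.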
Test [11] can be described thus: qHTS assay to identify small molecule agonists of the peroxisome proliferator-activated receptor delta (PPARd) signaling pathway - cell viability counter screen (AID 743211). Also: nearly all actives have a fitted effect of over 55% in size. Put shortly:
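Viability was measured as CellTiter-Glo luminescence (30 min, room temperature) in the same wells as the beta-lactamase readout. GeneBLAzer PPARd UAS-bla HEK293H cells received compound after 5 h plating and were incubated 17 h at 37 C.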

For test [12], the target named is Peroxisome proliferator-activated receptor delta (Homo sapiens) (UniProt Q03181). In words: qHTS assay to identify small molecule agonists of the peroxisome proliferator-activated receptor delta (PPARd) signaling pathway (AID 743212; calls by dose curve). Put shortly: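 HEK293H UAS-bla reporter cells, human PPARd system; compounds delivered in DMSO after 5 h plating, then at 37 C. Beta-lactamase FRET read, 2 h RT substrate step.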

The nature of test [13]: qHTS assay to identify small molecule antagonists of the peroxisome proliferator-activated receptor delta (PPARd) signaling pathway - cell viability counter screen (AID 743213). Also: nearly all actives have a fitted effect of over 50% in size. Put shortly: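 Cytotoxicity counter screen: CellTiter-Glo luminescence read 30 min after addition, in the same wells as the reporter assay. There, PPARd UAS-bla HEK293H cells (3000/well) were treated 17 h at 37 C with compound and 300 nM L165041.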

Test [14] has as its target Peroxisome proliferator-activated receptor delta (Homo sapiens) (UniProt Q03181). In words: qHTS assay to identify small molecule antagonists of the peroxisome proliferator-activated receptor delta (PPARd) signaling pathway (AID 743215; active = well fitted inhibition curve with a large enough effect in the signal ratio in the repeat runs, not every such curve was filed as active; the % refers to the signal ratio;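 also: cells stimulated with agonist L165041 at 300 nM final during compound exposure; series mostly up to about 62 µM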). Put shortly:
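PPARd UAS-bla HEK293H cells were pre-incubated 5 h at 37 C, then given test compounds in DMSO plus agonist L165041 (300 nM final). After 17 h at 37 C, beta-lactamase FRET substrate was added; fluorescence read after 2 h at room temperature.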

Test [15] can be described thus: qHTS assay to identify small molecule antagonists of the farnesoid-X-receptor (FXR) signaling pathway - cell viability counter screen (AID 743221; active = well fitted cell-killing curve with a large enough effect in the repeat runs, not every such curve was filed as active; also: nearly all actives have a fitted effect of over 50% in size). Put shortly:
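Cytotoxicity counter screen run in the FXR-bla reporter wells: HEK 293T cells exposed to compound with 50 uM (final) chenodeoxycholic acid for 16 h, 37 C, then viability measured by CellTiter-Glo luminescence after 30 min, room temperature.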

The target in test [16] is Vitamin D3 receptor (Homo sapiens) (UniProt P11473). Kind of test: qHTS assay to identify small molecule agonists of the vitamin D receptor (VDR) signaling pathway (AID 743222; calls by dose curve). Put shortly:
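VDR-bla cells were plated 4 h at 37C/5% CO2, then exposed to compounds in DMSO for 16 h. After LiveBLAzer B/G FRET substrate addition and 2 h at room temperature, beta-lactamase reporter fluorescence was read.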

Test [17] shares this target. Kind of test: qHTS assay to identify small molecule antagonists of the vitamin D receptor (VDR) signaling pathway (AID 743223; active = well fitted inhibition curve with a large enough effect in the signal ratio in the repeat runs, not every such curve was filed as active; the % refers to the signal ratio). Put shortly: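 Antagonist mode: compound added to VDR-bla cells alongside agonist 1alpha,25-dihydroxyvitamin D3 (3 nM final), incubation 16 h at 37C. Read-out is LiveBLAzer FRET fluorescence, 2 h at room temperature.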
The target of test [18] is Bile acid receptor (Homo sapiens) (UniProt Q96RI1). In words: qHTS assay to identify small molecule antagonists of the farnesoid-X-receptor (FXR) signaling pathway (AID 743217; active = well fitted inhibition curve with a large enough effect in the signal ratio in the repeat runs, not every such curve was filed as active; the % refers to the signal ratio). Put shortly: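 FXR-UAS-bla HEK 293T cells pre-incubated 5 h at 37 °C, then exposed to compounds with chenodeoxycholic acid (50 uM final) for 16 h at 37 °C. Beta-lactamase reporter read by LiveBLAzer B/G FRET substrate fluorescence after 2 h at room temperature.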

Test [19] in a line: qHTS assay to identify small molecule agonists of the farnesoid-X-receptor (FXR) signaling pathway - cell viability counter screen (AID 743218). Also: nearly all actives have a fitted effect of over 45% in size. Put shortly: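 FXR-UAS-bla HEK 293T cells, plated 5 h at 37 C, were exposed to compounds for 16 h at 37 C. CellTiter-Glo was then added to the same wells as the bla readout; luminescence read after 30 min at room temperature.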

Peroxisome proliferator-activated receptor delta (Homo sapiens), sequence (Q03181 whole entry, looked up): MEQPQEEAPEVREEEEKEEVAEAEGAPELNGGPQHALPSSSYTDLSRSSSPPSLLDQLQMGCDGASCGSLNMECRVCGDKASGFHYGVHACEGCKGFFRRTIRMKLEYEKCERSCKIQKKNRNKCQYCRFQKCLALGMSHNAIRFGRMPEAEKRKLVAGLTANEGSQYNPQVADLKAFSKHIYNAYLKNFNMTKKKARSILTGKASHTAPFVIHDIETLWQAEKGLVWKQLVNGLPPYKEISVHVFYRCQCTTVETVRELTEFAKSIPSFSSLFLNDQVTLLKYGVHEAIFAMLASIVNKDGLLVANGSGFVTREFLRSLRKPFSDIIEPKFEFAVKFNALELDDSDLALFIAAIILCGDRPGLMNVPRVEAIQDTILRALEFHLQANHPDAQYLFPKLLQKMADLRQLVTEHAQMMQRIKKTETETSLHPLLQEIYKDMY
Peroxisome proliferator-activated receptor gamma (Homo sapiens), sequence (P37231 whole entry, looked up): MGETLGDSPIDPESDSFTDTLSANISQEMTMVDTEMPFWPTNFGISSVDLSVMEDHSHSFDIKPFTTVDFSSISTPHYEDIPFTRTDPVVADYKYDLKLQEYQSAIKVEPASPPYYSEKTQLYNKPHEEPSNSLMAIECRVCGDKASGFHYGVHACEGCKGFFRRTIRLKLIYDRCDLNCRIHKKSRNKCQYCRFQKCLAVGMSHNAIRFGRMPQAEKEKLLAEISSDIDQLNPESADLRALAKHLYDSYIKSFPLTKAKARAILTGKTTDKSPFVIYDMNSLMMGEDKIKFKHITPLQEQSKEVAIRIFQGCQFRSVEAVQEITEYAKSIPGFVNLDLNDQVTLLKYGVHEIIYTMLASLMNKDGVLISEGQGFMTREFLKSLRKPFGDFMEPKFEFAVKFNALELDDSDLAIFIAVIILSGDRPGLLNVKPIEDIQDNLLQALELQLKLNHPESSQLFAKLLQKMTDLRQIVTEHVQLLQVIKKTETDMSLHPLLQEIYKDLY
Vitamin D3 receptor (Homo sapiens), sequence (P11473 whole entry, looked up): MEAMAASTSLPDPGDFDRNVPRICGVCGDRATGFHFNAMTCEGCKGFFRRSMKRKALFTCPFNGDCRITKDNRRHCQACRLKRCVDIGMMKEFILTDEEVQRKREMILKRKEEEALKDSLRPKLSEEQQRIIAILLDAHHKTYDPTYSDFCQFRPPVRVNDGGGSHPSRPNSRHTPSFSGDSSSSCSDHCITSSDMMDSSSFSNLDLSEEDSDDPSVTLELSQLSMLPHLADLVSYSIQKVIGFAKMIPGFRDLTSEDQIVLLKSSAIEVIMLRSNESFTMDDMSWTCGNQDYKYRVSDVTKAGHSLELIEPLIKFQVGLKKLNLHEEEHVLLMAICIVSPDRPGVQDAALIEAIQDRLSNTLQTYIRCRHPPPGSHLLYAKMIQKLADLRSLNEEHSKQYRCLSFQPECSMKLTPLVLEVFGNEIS
Aryl hydrocarbon receptor (Homo sapiens), sequence (P35869 whole entry, looked up): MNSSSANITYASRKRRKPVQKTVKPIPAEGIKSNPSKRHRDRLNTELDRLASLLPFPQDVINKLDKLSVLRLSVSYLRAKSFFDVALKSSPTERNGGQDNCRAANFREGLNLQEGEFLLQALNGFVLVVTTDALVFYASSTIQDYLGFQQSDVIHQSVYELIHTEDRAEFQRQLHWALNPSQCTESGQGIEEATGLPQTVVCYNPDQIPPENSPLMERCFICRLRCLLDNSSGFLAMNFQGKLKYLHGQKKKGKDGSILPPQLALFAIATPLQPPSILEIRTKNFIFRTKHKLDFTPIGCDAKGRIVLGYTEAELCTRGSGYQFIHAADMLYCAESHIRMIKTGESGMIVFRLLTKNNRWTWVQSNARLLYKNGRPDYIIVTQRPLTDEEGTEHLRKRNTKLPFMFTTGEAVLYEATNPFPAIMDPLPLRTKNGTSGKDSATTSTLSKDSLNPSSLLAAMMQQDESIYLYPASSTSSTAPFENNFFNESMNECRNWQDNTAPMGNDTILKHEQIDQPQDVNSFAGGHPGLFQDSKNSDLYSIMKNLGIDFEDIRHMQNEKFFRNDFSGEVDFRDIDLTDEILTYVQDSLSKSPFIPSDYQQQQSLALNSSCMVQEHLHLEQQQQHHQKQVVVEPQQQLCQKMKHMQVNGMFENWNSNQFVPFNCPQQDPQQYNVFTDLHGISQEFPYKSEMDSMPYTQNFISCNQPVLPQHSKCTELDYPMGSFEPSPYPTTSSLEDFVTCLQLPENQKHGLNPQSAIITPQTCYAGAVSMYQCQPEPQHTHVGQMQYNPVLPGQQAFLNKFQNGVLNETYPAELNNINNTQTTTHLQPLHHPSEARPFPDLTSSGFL
Bile acid receptor (Homo sapiens), sequence (Q96RI1 whole entry, looked up): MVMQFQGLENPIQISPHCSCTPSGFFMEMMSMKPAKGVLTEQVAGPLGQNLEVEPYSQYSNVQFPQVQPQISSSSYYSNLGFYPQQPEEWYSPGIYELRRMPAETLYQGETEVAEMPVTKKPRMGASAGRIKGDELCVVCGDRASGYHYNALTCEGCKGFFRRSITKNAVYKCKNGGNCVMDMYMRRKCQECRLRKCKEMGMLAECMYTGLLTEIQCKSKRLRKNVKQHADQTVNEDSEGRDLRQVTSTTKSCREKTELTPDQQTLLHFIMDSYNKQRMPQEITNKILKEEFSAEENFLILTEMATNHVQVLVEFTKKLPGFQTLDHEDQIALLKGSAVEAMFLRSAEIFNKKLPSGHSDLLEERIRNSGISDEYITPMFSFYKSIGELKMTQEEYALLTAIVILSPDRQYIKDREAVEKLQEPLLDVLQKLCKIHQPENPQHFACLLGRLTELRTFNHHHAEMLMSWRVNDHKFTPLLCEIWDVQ

Take `CNC(=O)N(C)c1nnc(C(C)(C)C)s1`: the Potency result in test [1], in [2], in test [3], in test [4], in [5] and in test [6] was “inactive” each time. Besides, the Potency entry in test [7], in test [8], in [9], in test [10], in test [11] and in test [12] was “inactive” in each case. Besides, the Potency result in test [13], in test [14] and in [15] was “inactive” throughout. Moreover, the result in [16] and in test [17] was inactive.
As to `CCOP(=S)(OCC)O/N=C(\C#N)c1ccccc1`, the Potency result in [1], in test [3], in test [4], in [5], in test [6] and in test [7] was “inactive” each time. Moreover, the Potency entry in test [8], in test [9], in [10], in test [11], in test [12] and in [14] was “inactive” throughout. In addition, the Potency entry in test [18], in [19] and in test [15] was “inactive” each time. Also, in [2], the Potency was 10.6 µM (active) and 21.7 µM (active). The compound was classed as inactive in test [16] and in [17].
For the compound `Oc1cc(Cl)ccc1Cl`, the Potency result in test [1], in test [2], in [3], in [4], in test [5] and in test [6] was “inactive” in each case. Moreover, the Potency entry in test [7], in test [8], in test [9], in test [10], in test [11] and in [12] was “inactive” in each case. Besides, the Potency result in test [13], in [14], in [19] and in test [15] was “inactive” in each case. In addition, the result in test [16] and in [17] was inactive.
As to `CCCCN(CC)c1c([N+](=O)[O-])cc(C(F)(F)F)cc1[N+](=O)[O-]`, the Potency entry in [1], in [2], in test [3], in test [4], in test [5] and in test [6] was “inactive” each time. Moreover, the Potency entry in test [7], in [8], in [9], in test [10], in test [11] and in [12] was “inactive” in each case. For the same compound, the Potency result in test [13], in test [14] and in test [15] was “inactive” throughout. Moreover, the call in [16] and in test [17] was inactive.
Take `ClC1C(Cl)C(Cl)C(Cl)C(Cl)C1Cl` (configuration not stated): the Potency result in test [1], in test [2], in test [3], in test [4], in test [5] and in test [6] was “inactive” each time. Moreover, the Potency result in test [7], in test [8], in [9], in [10], in test [11] and in test [12] was “inactive” throughout. In addition, the Potency result in test [13], in test [14] and in [15] was “inactive” each time.
On to `COP(=O)(OC)OC`, for which the Potency entry in test [1], in [2], in test [3], in test [4], in test [5] and in [6] was “inactive” throughout. Besides, the Potency entry in [7], in test [8], in [9], in test [10], in [11] and in test [12] was “inactive” each time. Moreover, the Potency entry in [13], in test [14], in [19] and in [15] was “inactive” throughout. The outcome in test [16] and in test [17] was inactive.
Turning to `COc1ccc(C=O)cc1`, the Potency entry in [1], in test [2], in test [3], in test [4], in [5] and in [6] was “inactive” each time. The Potency result in [7], in [8], in test [9], in test [10], in [11] and in [12] was “inactive” each time. Besides, the Potency result in test [13], in test [14], in test [19] and in test [15] was “inactive” in each case. Further, the call in [16] and in [17] was inactive.
Turning to `O=[N+]([O-])c1ccc(O)c([N+](=O)[O-])c1`, the Potency in test [1] was 54.7 µM (active); in [2], 24.4 µM (active); in [3], 38.7 µM (active); in test [7], 48.8 µM (active). Further, the Potency result in test [4], in test [5], in test [6], in test [8], in [9] and in test [10] was “inactive” throughout. In addition, in test [11], the Potency entry is “inactive”.
